SW480 rerep: inducers of DNA re-replication in SW480 colon cancer cells. SW480 DNA re-replication, Hoechst DNA content imaging, 48 h. Potency, µM (titrated, usually from 46.1 µM), inactives show at the top dose re-replication activation, usual class: activators. 340,000 tested, 1.8% active. AID 624297; note: % of control where 0% means no effect; nearly all actives have a fitted effect of over 55% in size
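Compounds, transferred as 23 nL by pin tool, were incubated with cells for 48 hr; DNA content per nucleus was then quantified by Hoechst staining and fluorescence plate imaging.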
KB-3-1 tox: KB-3-1 parental cell cytotoxicity. Potency, µM (doses to about 46.1 µM), most hits filed as cytotoxic. 400,000 tested, 1.4% active. KB-3-1 viability, CellTiter-Glo ATP luminescence, 72 h; note: % is set by controls: 0 for no effect and ±100 for the full control effect; nearly all actives have a fitted effect of over 60% in size
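Using CellTiter-Glo luminescence, growth of non-resistant KB-3-1 adenocarcinoma cells is assessed 72 h after pin-tool compound addition at 37 °C. Normalized responses across the concentration series yield fitted curves.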
HT1080NT lethal: kills 2HG-producing HT-1080-NT fibrosarcoma cells; HT-1080-NT fibrosarcoma viability, CellTiter-Glo ATP luminescence, 48 h; Potency, µM (top dose mostly 46.1 µM), for the others: at the highest dose activity, negative = less viability, most hits filed as cytotoxic; 360,000 tested, 1.6% active; AID 686970;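 note: NT is the 2HG producing partner of a matched IDH1 knockdown line; 0% = DMSO-treated cells and -100% = media-only wells without cells; nearly all actives have a fitted effect of over 55% in size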
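Viability of the 2HG-overproducing fibrosarcoma line after 48 hours of compound exposure at 37 degrees C was determined by luminescence with CellTiter-Glo, and concentration-effect curves were then fitted and categorized.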
MCF10A rerep: inducers of DNA re-replication in MCF 10A breast cells. Potency, µM (top dose mostly 46.1 µM), without a hit: top-dose activity, positive = re-replication, usual class: activators. 350,000 tested, 2.9% active. AID 624296. MCF 10A DNA re-replication, Hoechst nuclear intensity, 48 h; note: % of control where 0% means no effect; nearly all actives have a fitted effect of over 50% in size
HT1080 IDH1KD tx: HT-1080 IDH1 knockdown cell toxicity (counter line). AID 686971. Potency, µM (top dose mostly 46.1 µM), for the others: at the highest dose activity, negative = toxicity, actives largely listed as cytotoxic. 360,000 tested, 2% active. HT-1080 IDH1 knockdown viability, ATP luminescence, 48 h;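 note: 0% = DMSO wells and -100% = cell-free medium wells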
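HT-1080-IDH1KD cells (IDH1 knocked down), 750/well in RPMI with 5% FBS, treated with compound 48 h at 37 degrees C. Viability by CellTiter-Glo luminescence, normalised to DMSO and no-cell wells; concentration-response curves classed.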
KB-V1 cytotox: KB-V1 MDR subline cytotoxicity. KB-V1 MDR cells viability, CellTiter-Glo, 72 h. Potency, µM (series often up to 46.1 µM), most hits filed as cytotoxic. 400,000 tested, 3.4% active. AID 1347076; note: % is set by controls: 0 for no effect and ±100 for the full control effect; nearly all actives have a fitted effect of over 60% in size
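Potencies derive from concentration-effect curves fitted to normalized luminescence (CellTiter-Glo) of KB-V1 cells treated for 72 h at 37 degrees C in phenol-red-free DMEM containing 10% FBS.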
Starred values were filed as active, the others as inactive; i = inactive; u = inconclusive; x = not tested or not shown; ! = not confirmed by another sample; [ ] = dose if it differs, or a comment. A selection: hits, their analogues and other compounds. The true share with any hit is near 8%. Calls come from the whole dose curve; as a rule, active = well fitted curve in the direction sought with a large enough effect; inconclusive = small, poorly fitted or top-dose-only effect, or another doubt; inactive = no such curve, though single readings can be large; an effect the other way counts as inactive or inconclusive. Potency is the fitted concentration of half-maximal effect.

SMILES	SW480 rerep	KB-3-1 tox	HT1080NT lethal	MCF10A rerep	HT1080 IDH1KD tx	KB-V1 cytotox
O=C(CNC(=O)c1cccc(S(=O)(=O)N2CCc3ccccc32)c1)Nc1ccccc1Br	6%	i	-7%	11%	-13%	9.2µM*
Fc1ccc(-c2csc3ncnc(N4CCc5ccccc5C4)c23)cc1	17%	i	-5%	10µM*	-13%	u
CCOc1cccc2cc(-c3nc(-c4ccc(Cl)cc4)c(C)s3)c(=O)oc12	x	i	x	x	x	u
COc1cc(CN2CCCC(CO)(Cc3cccc(Cl)c3)C2)cc(OC)c1O (stereo not drawn)	u	i	-13%	u	0%	i
Cc1ccccc1-n1nc(C)c2cc(C(=O)N3CCN(S(=O)(=O)c4ccccc4)CC3)sc21	-6%	i	9%	7%	11%	23µM*
COc1ccc(/C=N/Nc2nc3ccccc3[nH]2)cc1OC	-9%	i	-16%	-3%	-23%	u
Cc1cc(=O)oc2cc(OCC(=O)N3CCCC3)c(Cl)cc12	-13%	i	-3%	-1%	19%	i
COc1cccc(NC(=O)CN(C)C(=O)c2ccccc2-c2nc3ccccc3s2)c1	-7%	i	-5%	u	-2%	18µM*
O=C(C[n+]1ccccc1)c1ccc(NC(=O)c2ccccc2)cc1	7%	i	-8%	27%	-1%	i
O=C(c1cc(-c2ccc(Cl)c(Cl)c2)on1)N1CCCCC1	0%	i	20%	-9%	10%	15µM*
O=C(NCCC(=O)N1CCN(c2cccc(Cl)c2)CC1)c1ccc(Br)cc1	2%	i	-3%	u	u	23µM*
COc1ccc(C(=O)N=c2nc(-c3ccccc3)n(-c3ccccc3)s2)cc1	x	i	x	x	x	i
COc1ccc(C(=O)N/N=C(\Cc2ncc[nH]2)c2ccccc2)cc1	9.2µM*	i	u	u	u	u
CC[N+](CC)(CC)c1ccc(/C=C/c2ccnc3ccccc23)cc1	x	0.58µM*	x	x	x	u
O=C(Nc1ccc(Cl)cc1)Nc1ccccc1C(=O)O	u	i	-14%	25%	u	i
CCc1nn(CC(=O)N2CCN(Cc3ccc4c(c3)OCO4)CC2)c(=O)c2cc3occc3n12	16%	i	-2%	0%	-20%	18µM*
CC(O)(c1ccccc1)c1nc(-c2ccc(F)c(Cl)c2)cs1 (stereo not drawn)	x	i	u	x	u	i
O=C(Cc1ccccc1)NNC(=S)Nc1ccc(Cl)cc1	0.52µM*	i	8%	1%	2%	i
COC(=O)c1sc(-c2ccccc2)cc1NC(=O)Nc1ccc(F)cc1	x	i	x	x	x	i
CCOC(=O)c1c(C)[nH]c(C(=O)OC(C)C(=O)NCc2ccccc2)c1C (stereo not drawn)	9%	i	-7%	9%	-1%	u
CCOc1ccc(-n2c(SCC(=O)Nc3cccc(Cl)c3)nc3c(oc4ccccc43)c2=O)cc1	x	i	x	x	x	i
CCOC(=O)c1cnc2ccc(Cl)cc2c1Nc1ccc(N2CCOCC2)cc1	x	i	x	x	x	i
CCOC(=O)c1c(C)[nH]c(C(=O)CN2C(=O)C(=O)N(CC(C)C)C2=O)c1C	-7%	i	-18%	-6%	-5%	i
COc1ccc(CNC(=O)c2cc3c(C)nc4ccccc4c3o2)c(OC)c1	3%	u	-6%	1%	u	12µM*
COc1ccc(-c2nnc(SCC(=O)Nc3cccc(Cl)c3)o2)cc1	2%	u	u	u	-30%	16µM*
SMILES	SW480 rerep	KB-3-1 tox	HT1080NT lethal	MCF10A rerep	HT1080 IDH1KD tx	KB-V1 cytotox
O=S(=O)(c1ccc(C2CCCCC2)cc1)N1CCN(c2cc(Cl)ccc2Cl)CC1	x	i	x	x	x	i
COc1ccc(-c2nnc(NC(=O)c3ccc(S(=O)(=O)N(C)CC4CCCO4)cc3)o2)c(OC)c1 (stereo not drawn)	u	i	-25%	u	-26%	5.8µM*
COc1ccc(C2=CC(c3cc(OC)c(OC)c(OC)c3)NC(=S)N2)cc1 (stereo not drawn)	18µM*	u	u	u	u	i
CC(/C=N/NC(=O)c1ccncc1)=C\c1ccccc1	1%	i	-1%	-22%	u	i
COc1cc2[nH]c(=O)n(CCCCCC(=O)N3CCN(c4ccc(Cl)cc4)CC3)c(=O)c2cc1OC	x	i	x	x	x	i
CCCNS(=O)(=O)c1cccc(C(=O)OCc2cc(=O)oc3cc(OC)ccc23)c1	u	i	u	7.3µM*	u	i
COC(=O)c1c(NC(=S)NNS(=O)(=O)c2ccc(OC)cc2OC)sc2c1CCCCCC2	-4%	x	0%	u	-1%	x
Cc1c(C(=O)NCc2ccc(OC(C)C)cc2)sc2ncnc(N(C)C3CCCCC3)c12	x	i	x	x	x	i
CCS(=O)(=O)N1CCc2cc(C(=O)Nc3ccc(OC)c(Cl)c3)ccc21	x	u	x	x	x	i
CCCn1c(=O)c2c(C(=O)OCC)cc(-c3ccco3)nc2n(CCC)c1=O	-8%	i	3%	12µM*	3%	18µM*
COc1cccc2c1OC[C@@H](CO)[C@H]2N(C)C(=O)Nc1ccc(Cl)cc1	4%	i	-8%	16%	u	15µM*
Cc1ccc(NC(=O)CN2C(=O)C3(SCC(=O)N3c3ccc(F)c(F)c3)c3ccccc32)c(C)c1 (stereo not drawn)	x	i	x	x	x	i
N#CCCn1c(-c2nonc2NC(=O)c2ccccc2Cl)nc2ccccc21	-1%	i	4%	16%	5%	i
CC[n+]1c(/C=C/c2c[nH]c3ccccc23)ccc2cc(C)ccc21	-16%	9.2µM*	29µM*	-5%	18µM*	i
CC(Sc1nnc(CN2CCCC2)n1Cc1ccccc1)C(=O)Nc1ccc(F)cc1Cl (stereo not drawn)	3.7µM*	i	-4%	u	1%	i
CCOC(=O)N1CCC(NC(=O)c2cnn(-c3ccc(C)cc3)c2C2CCN(C(=O)OC(C)(C)C)CC2)CC1	x	i	x	x	x	u
COc1ccc(CCNc2nnc(Sc3nnnn3-c3ccccc3)s2)cc1OC	2.9µM*	4.1µM*	3.5µM*	4.6µM*	2µM*	15µM*
O=C(CC1Nc2ccccc2NC1=O)NC1CCCCC1 (stereo not drawn)	-7%	i	-2%	1%	8%	u
COc1ccc2c(c1)CC(C(=O)NCCN1CCN(c3cccc(C)c3C)CC1)CO2 (stereo not drawn)	x	i	x	x	x	i
CC1=C(C(=O)Nc2cccc(C(F)(F)F)c2)C2(CCN(C(C)C)CC2)OC1=O	x	i	x	x	x	i
